NALP1 yeast inh – NALP1 inflammasome inhibitors in reconstituted yeast, colorimetric, S. cerevisiae, triplicate retest | S. cerevisiae NALP1/ASC/caspase-1 growth, X-gal OD620, 72 h | inhibition, % at 10 µM | 280,000 compounds, 0.61% hits | AID 2071, 2009; in the data active = inhibition mostly above about 24%, no sharp cut-off; inactive = mostly below about 32%
NALP3 yeast inh – NALP3 inflammasome inhibitors in reconstituted yeast, primary screen, luminescence, uHTS. inhibition, % at 10 µM. AID 2825, 2010. Yeast reconstituted NLRP3/ASC/caspase-1, beta-gal luminescence, 24 h. 330,000 compounds, 0.39% hits;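 active = inhibition of 50% or more; inactive = inhibition below 50%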;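 note: plate controls were induced DMSO wells for no effect and uninduced yeast grown without galactose for full effect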
tim23-1 inh – growth inhibitors of tim23-1 mutant yeast, primary screen, luminescence, uHTS. S. cerevisiae tim23-1 growth, BacTiter-Glo luminescence, 24 h. inhibition, % at 20 µM. 330,000 compounds, 1.3% hits. AID 463212, 2010;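 active = growth inhibition of the mutant yeast at or above 50%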;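 note: temperature-sensitive mutant grown at 25 °C; plate controls were DMSO-treated mutant yeast for no effect and medium wells lacking yeast for full effect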
TIM10 inh – growth inhibitors of isogenic TIM10 control yeast, primary screen, counter-screen for tim10-1 yeast inhibitor project, luminescence, uHTS; S. cerevisiae TIM10 strain growth, BacTiter-Glo luminescence, 24 h; inhibition, % at 10 µM; 330,000 compounds, 1.4% hits; AID 463195, 2010;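 active = inhibition of 40% or more at the single tested concentration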;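 note: wild-type TIM10 isogenic control strain grown at permissive 25 °C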
tim10-1 inh – growth inhibitors of tim10-1 mutant yeast, primary screen, luminescence, uHTS; S. cerevisiae tim10-1 ts strain growth, BacTiter-Glo, 24 h; inhibition, % at 20 µM; 330,000 compounds, 2.2% hits;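 active = inhibition of at least 40%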;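 note: mutant grown at 25 °C; 0% = DMSO wells with yeast and 100% = wells holding no yeast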
tim10-1 conf – growth inhibitors of tim10-1 mutant yeast, confirmation, single concentration, luminescence, S. cerevisiae. shares compounds with tim10-1 inh. S. cerevisiae tim10-1 ts strain growth, BacTiter-Glo, 24 h. inhibition, % at 20 µM. 7,400 compounds, 56% hits. AID 463213, 2010;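 active = inhibition of yeast growth at or above a set limit in either of two repeat tests at 20 µM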;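 note: tim10-1 mutant grown at permissive 25 °C to find synthetic lethal compounds; 0% = DMSO yeast wells and 100% = medium wells without yeast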
* = called active by the depositor; . = not tested or not shown. Hits are enriched below; roughly 4.1% of the tested compounds scored in any of these assays.

SMILES	NALP1 yeast inh	NALP3 yeast inh	tim23-1 inh	TIM10 inh	tim10-1 inh	tim10-1 conf
O=C(c1ccc([N+](=O)[O-])cc1)N1CCN(c2ncccn2)CC1	.	15	6	15	-8	.
Cc1cc(Cl)ccc1OCC(=O)NC(=S)Nc1ccc(Cl)cn1	6	14	-1	-1	-19	.
COCCCNC(=S)N/N=C/c1ccc2c(c1)OCO2	20	-4	35	24	41*	14
Cc1cc(C)n(C(=O)c2ccc([N+](=O)[O-])cc2[N+](=O)[O-])n1	20	3	49	12	41*	30
COc1ccc(C(=O)O/N=C(\N)c2ccccc2)cc1OC	0	24	23	19	51*	53*
CC(=O)C1=C(c2ccccc2)OC(N)=C(C#N)C1c1ccccc1C (stereo unspecified)	20	-4	22	15	45*	20
COc1ccc(Cl)cc1NC(=S)NCc1ccco1	-12	2	35	20	55*	36*
CC1CC(C)CN(CCCNC(=O)c2ccc3c(c2)N(Cc2ccccc2)C(=O)c2ccccc2S3=O)C1 (stereo unspecified)	10	14	-10	2	3	.
COC(=O)c1ccc(CSc2ncnc3sc(C)c(C)c23)o1	6	32	11	29	46*	37*
O=C1c2ccccc2C(=O)C1(O)O	.	7	-11	1	-15	.
COc1cc(C=O)ccc1OCc1ccncc1	6	11	0	13	15	.
CCCn1c(SCC(=O)NCCCN2CCCC2=O)nc2ccccc2c1=O	.	3	4	1	9	.
Cc1ccccc1NC(=S)N1CCC(C(=O)c2ccc(F)cc2)CC1	23	5	8	12	42*	6
CCOc1ccc(N2CC(C(=O)Nc3cccc(S(=O)(=O)NC4=NCCC4)c3)CC2=O)cc1 (stereo unspecified)	.	-2	4	-1	12	.
O=C(Nc1cc(Cl)cc(Cl)c1)C(NCC1CCCO1)c1ccccc1 (stereo unspecified)	39	10	36	23	45*	26
CCc1ccc(-c2csc(NC(=O)C3=COCCO3)n2)cc1	.	35	41	10	18	.
O=C(CSc1nnc2ccc(-c3ccc(F)cc3)nn12)N1CCOCC1	.	13	10	-4	2	.
C=CCC1Cc2c(cccc2[N+](=O)[O-])C(CC=C)N1 (stereo unspecified)	-3	-7	33	18	49*	22
C(=C\c1ccccc1)/CSc1nnc(-c2ccncc2)n1Cc1ccco1	16	10	33	27	13	.
CCOc1ccccc1N1CCN(C(=O)c2ccc(-c3ccc(OC(C)=O)cc3)cc2)CC1	6	3	38	16	41*	23
Cc1c(Cl)cccc1NC(=O)c1cccc(OC(F)F)c1	62	26	46	35	47*	48*
O=C(COc1ccccc1Cl)NCc1ccncc1	1	8	9	1	11	.
COc1cc(/C=N/NC(=O)NC23CC4CC(CC(C4)C2)C3)ccc1O	10	-2	50	18	51*	14
Cc1c(Cl)c([N+](=O)[O-])nn1Cc1ccc(C(=O)Nc2ccc(Cl)cn2)o1	41	14	42	38	47*	34*
O=C(O)Cn1cc(/C=C/[N+](=O)[O-])c2ccccc21	-4	16	7	0	-4	.
SMILES	NALP1 yeast inh	NALP3 yeast inh	tim23-1 inh	TIM10 inh	tim10-1 inh	tim10-1 conf
O=C(CCl)N1CCN(S(=O)(=O)Cc2ccccc2)CC1	.	17	29	18	43*	20
Cc1cc(NC(=S)Nc2ccccc2)ccc1Br	15	30	9	15	41*	7
COCCNC(=O)c1cc2c(s1)-c1ccc(Cl)cc1SC2	21	23	33	10	42*	41*
COc1ccc(CCNS(=O)(=O)c2ccc(OC)cc2)cc1	-3	18	41	4	44*	32
COc1ccc(N2CCC(CNC(=O)Nc3cccc(OC)c3)C2)cc1 (stereo unspecified)	-8	19	10	22	46*	40*
CCCOc1ccc(C(=O)Nc2ccc(Cl)cn2)cc1	-5	36	6	-14	-6	.
CC1(c2ccccc2)CC(C)(C)n2c(O)c(C3=NC(=S)NC3=O)c3cccc1c32 (stereo unspecified)	.	7	-14	-22	-4	.
Nc1nc2ccccc2n1/N=C/c1ccc2c(c1)OCO2	2	8	13	17	1	.
COc1ccc(C(=O)NCC2OCCc3ccccc32)c(O)c1 (stereo unspecified)	14	33	35	33	45*	23
Cc1ccnc(NC(=O)c2ccccc2NC(=O)c2ccccc2)c1	5	29	41	12	50*	33*
Cc1nn(-c2ccccc2)c(C)c1/C=N/NC(=O)c1ccccc1NS(=O)(=O)c1cccs1	18	2	11	-2	21	.
COc1cccc(-c2ncc3ccccn23)c1	4	15	7	1	6	.
c1ccc(-c2csc3ncnc(-n4cnc5ccccc54)c23)cc1	7	5	36	23	42*	32*
Cc1cccc(N2CCN(CC(=O)Nc3ccc(S(=O)(=O)N4CCOCC4)cc3)CC2)c1C	18	17	23	22	41*	19
CC/C(=N/NC(=O)c1ccccc1O)c1c(C)[nH]n(-c2ccccc2)c1=O	.	-7	10	-14	30	.
O=C(Nc1cccc(Cl)c1)/C(=C\c1cccnc1)NC(=O)c1ccco1	4	35	6	0	8	.
Oc1cccc2ccc(N3CCOCC3)nc12	-7	22	1	17	-9	.
C=C1/C(=C\C=C2/CCC[C@]3(C)[C@@H]([C@H](C)/C=C/[C@@H](O)C4CC4)CC[C@@H]23)C[C@@H](O)C[C@@H]1O	.	48	41	10	44*	26
COc1ccc(S(=O)(=O)N2CCN(C(=O)c3ccc([N+](=O)[O-])o3)CC2)cc1	14	27	35	28	51*	45*
CC(C)(C)C(=O)Nc1ccccc1C(=O)Nc1cc(Cl)ccc1Cl	-4	-43	41	39	43*	36*
